From PubChem BioAssay (NCI) come the findings set out here.

Structures are written as SMILES. The panel holds about 79,000 compounds, 15% with a hit somewhere; the sample as a whole holds those more often. Unmarked numbers belong to inactive results. Activity calls are given as the source filed them. Rule as the data show it: active = growth inhibition above about 70%; inactive = the rest.

Assay [1] is described as follows: NCI Yeast Anticancer Drug Screen. Data for the rad50 strain (AID 155).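 Also: 0% = growth of vehicle-only cultures of the same strain.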 The following applies: S. cerevisiae rad50 strain growth inhibition; at 50.0 µM; active compounds read high. The gist of the method:
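Inhibition values express reduced yeast growth in compound-treated cultures relative to vehicle-treated controls.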

The nature of assay [2]: NCI Yeast Anticancer Drug Screen. Data for the mec2-1 strain (AID 157). The following applies: S. cerevisiae mec2-1 strain, at 50.0 µM, active compounds read high. The gist of the method:
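mec2-1 yeast strain, carrying an alteration in DNA damage repair or cell cycle control, was exposed to compounds; growth inhibition was measured relative to vehicle-treated controls.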

Assay [3] in a line: NCI Yeast Anticancer Drug Screen. Data for the sgs1 mgt1 strain (AID 161).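 Also: 0% = growth of cultures given vehicle only.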 The following applies: S. cerevisiae sgs1 mgt1 strain, at 50.0 µM, active compounds read high. Summed up:
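Growth of a repair-deficient yeast mutant was monitored after compound treatment and expressed as inhibition relative to vehicle-treated cultures.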

A short description of assay [4]: NCI Yeast Anticancer Drug Screen. Data for the cln2 rad14 strain (AID 165).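 Also: 0% = growth equal to vehicle treated cultures.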 The following applies: S. cerevisiae cln2 rad14 strain, at 50.0 µM, active compounds read high. Summed up:
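Yeast carrying cln2 and rad14 alterations (cell cycle control and DNA damage repair) were exposed to compounds. Growth inhibition was measured against vehicle-treated controls.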

A short description of assay [5]: NCI Yeast Anticancer Drug Screen. Data for the bub3 strain (AID 167). The following applies: S. cerevisiae bub3 mutant strain, at 50.0 µM, active compounds read high. Summed up: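 Steps: expose the mutant yeast strain to compound; grow alongside vehicle-treated cultures; measure growth; express inhibition against the vehicle cultures.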
The nature of assay [6]: NCI Yeast Anticancer Drug Screen. Data for the mlh1 rad18 strain (AID 175). The following applies: S. cerevisiae mlh1 rad18 strain growth inhibition; at 50.0 µM; active compounds read high. Summed up: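 Growth inhibition of the yeast strain was measured after compound exposure and expressed relative to vehicle-treated controls. The strain carries defined defects in DNA damage repair.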

For `O=C1C=CC2(C=C1)OCC(=O)O2`, the growth inhibition was 6.15% in assay [1]; 10.2% in assay [2]; 3.25% in assay [3]; 4.65% in assay [4]; -3.1% in assay [5]; 0.5% in assay [6].
Consider `Cc1cc(Oc2cnc(=O)[nH]c2)cs1`, for which the growth inhibition in assay [1] is 27.1%; in assay [2], 22.4%; in assay [3], 19.9%; in assay [4], 1.7%; in assay [5] it was 12%; in assay [6], 10.9%.
Consider `COC(=O)C(=O)C1(C)CCc2c(ccc3ccc(OC)cc23)C1=O` (stereo not drawn), for which the growth inhibition in assay [1] is -32.8%; in assay [2], -3.1%; in assay [3], -5.9%; in assay [4] it was -31.9%; in assay [5], 19.9%; in assay [6] it was -5.65%.
`Cn1c(=O)c(-c2ccccc2)c(O)c2ccccc21`: the growth inhibition in assay [1] is 14.8%; in assay [2], 12.4%; in assay [3], -2.4%; in assay [4] it was 27.4%; in assay [5], -8.1%; in assay [6] it was -20.4%.
In the case of `O=C1C2C3C=CC(CC3)C2C(=O)C2C3C=CC(C3)C12` (stereo not drawn), the growth inhibition was 1.15% in assay [1]; 24.1% in assay [2]; 26.9% in assay [3]; -14.8% in assay [4]; -1.45% in assay [5]; 32.3% in assay [6].
Regarding `O=S=NCCCl`, the growth inhibition in assay [1] is -14.3%; in assay [2], -14.6%; in assay [3], -13.2%; in assay [4], 1.5%; in assay [5], -10.8%; in assay [6], 0.35%.
For `CCN(CC)c1ccc2c(c1)C(O)c1ccccc1-2` (stereo not drawn), the growth inhibition in assay [1] was -3.75%; in assay [2], -20.4%; in assay [3], -5.7%; in assay [4] it was -12.4%; in assay [5] it was 14.4%; in assay [6], 17.6%.
Turning to `Nc1cccc(-c2nc3ccccc3[nH]2)c1`, the growth inhibition in assay [1] was -21.9%; in assay [2], -26.4%; in assay [3], -17.8%; in assay [4], -9.2%; in assay [5] it was -20.2%; in assay [6], -14.6%.
With `FC(F)(F)c1cccc(C=NC23CC4CC(CC(C4)C2)C3)c1`, the growth inhibition is -16.4% in assay [1]; -14.6% in assay [2]; -2.05% in assay [3]; 10.4% in assay [4]; -30% in assay [5]; 8.75% in assay [6].
As to `COc1cccc(C2C(C(=O)O)=C(CO)Oc3cc4c(cc32)OCO4)c1` (stereo not drawn), the growth inhibition in assay [1] is 21.4%; in assay [2], 15.8%; in assay [3], 21.9%; in assay [4], 13.6%; in assay [5], 12.6%; in assay [6], 15.2%.
As for `O=[N+]([O-])c1cccc(S/N=C/c2c(O)ccc3ccccc23)c1`, the growth inhibition was 98.5% (active) in assay [1]; 99.1% (active) in assay [2]; 99.2% (active) in assay [3]; 72.8% (active) in assay [4]; 98.5% (active) in assay [5]; 97.8% (active) in assay [6].
For the compound `CC(=O)Nc1ccc(F)c(F)c1`, the growth inhibition in assay [1] was 17.8%; in assay [2] it was -16.7%; in assay [3] it was 3.2%; in assay [4], -3.95%; in assay [5], -3.35%; in assay [6], 30.8%.
On to `O=C(NN1C(=O)CSC1c1ccccc1F)c1ccncc1` (stereo not drawn), for which the growth inhibition was 11.2% in assay [1]; 6.25% in assay [2]; 21.6% in assay [3]; 7.7% in assay [4]; 11.9% in assay [5]; 19.5% in assay [6].
On to `Cc1ccc(NC(=S)NC(=O)c2cccc([N+](=O)[O-])c2)cc1C`, for which the growth inhibition is 1.8% in assay [1]; 15.5% in assay [2]; 14.5% in assay [3]; -26.7% in assay [4]; 0.6% in assay [5]; 11.7% in assay [6].
`CCc1cccc(C)c1NC(=O)C(=O)CC(=O)CS(=O)(=O)c1ccc(C)cc1`: the growth inhibition in assay [1] was -13.4%; in assay [2], -15.2%; in assay [3], -6%; in assay [4] it was -0.8%; in assay [5], -8.8%; in assay [6] it was 12.5%.
Consider `N#CC(C#N)=C(N)/C(C#N)=C\c1ccnc2ccccc12`, for which the growth inhibition in assay [1] is -28.9%; in assay [2] it was -1.75%; in assay [3], -3%; in assay [4] it was 15.1%; in assay [5], 0.65%; in assay [6] it was -18.2%.
On to `CC12CCC(C(Br)C1=O)C2(C)CBr` (stereo not drawn), for which the growth inhibition was -9.8% in assay [1]; 5.75% in assay [2]; 20.4% in assay [3]; 23.8% in assay [4]; 9% in assay [5]; -0.7% in assay [6].
As to `Cc1cc(-c2ccc(NC(=O)c3cccc([N+](=O)[O-])c3)c(C)c2)ccc1NC(=O)c1cccc([N+](=O)[O-])c1`, the growth inhibition is -19.2% in assay [1]; -26.7% in assay [2]; 0.25% in assay [3]; 15.3% in assay [4]; 0.7% in assay [5]; -14.3% in assay [6].
